# The supplement of paper PMC10981050
# Where a name gives a salt, the structure may show the parent alone.
# Test system: MOLM14
# Experiment: cell viability relative to vehicle control; higher = less cytotoxic
# Settings: 10 µM; SRSF2 genotype: SRSF2 P95H/wt
# Procedure, shortened: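 Mutant clones made by CRISPR editing and their isogenic wild-type counterparts, from four leukaemia lines, were exposed to a single 10 µM dose of each library compound for 48 h. The supernatant was then removed and CellTiter-Glo luminescence was read. Viability was reported as percent of the on-plate vehicle control.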
row,SMILES,cell viability [%]
1,Nc1nc(-c2nn(Cc3ccccc3F)c3ncccc23)ncc1C1CC1,104
2,O=C(O)c1cc2cccc([N+](=O)[O-])c2[nH]1,106
3,C=C1CC[C@H]2O[C@]2(C)CC[C@@H]2[C@@H]1CC2(C)C [Caryophyllene oxide],103
4,CC(C)c1ccc(C=O)cc1 [4-Isopropylbenzaldehyde],86.2
5,COC(=O)/C=C/C(=O)OC [Dimethyl Fumarate],102
6,CCc1ccc(-c2nc(CSCC(=O)NCCc3ccccc3)c(C)o2)cc1,87.5
7,CCCSc1nc(N[C@@H]2C[C@H]2c2ccc(F)c(F)c2)c2nnn([C@@H]3C[C@H](OCCO)[C@@H](O)[C@H]3O)c2n1 [Ticagrelor],74.5
8,O=C(O)C(=O)O [Oxalic acid],95.2
9,CN1C(C(=O)Nc2ccccn2)=C(O)c2sccc2S1(=O)=O [Tenoxicam(Mobiflex)],98.4
10,O=C(CCNC(=O)c1ccc(OC(F)(F)F)cc1)N[C@@H]1CCCc2ccccc21,93.7
11,NC1(C(=O)N[C@@H](CCO)c2ccc(Cl)cc2)CCN(c2ncnc3[nH]ccc23)CC1,28.5
12,COc1ccc(Oc2cc(C)c(-c3csc(NC(=O)c4ccncc4)n3)c(C)c2)cc1,42.4

# Same assay, conditions: 10 µM; SRSF2 genotype: SRSF2 wt/wt
row,SMILES,cell viability [%]
1,COc1ccc2cc3[n+](cc2c1OC)CCc1cc2c(cc1-3)OCO2 [Berberine Sulfate],75.3
2,CO/N=C(\C(=O)N[C@@H]1C(=O)N2C(C(=O)[O-])=C(C[n+]3ccn4ncccc43)CS[C@H]12)c1nsc(N)n1 [Cefozopran hydrochloride],106
3,O=C1NC(=O)/C(=C/c2cccc(C(F)(F)F)c2)S1,102
4,CC(C)NCC(O)c1ccc(O)c(O)c1 (stereo not drawn) [Isoprenaline hydrochloride],96.5
5,CC(C)C(C)C(O)C(O)C(C)C1CCC2C3COC(=O)C4CC(O)C(O)CC4(C)C3CCC12C (stereo not drawn) [Brassinolide],103
6,O=c1c(-c2ccc(O)cc2)coc2cc(O[C@@H]3O[C@H](CO)[C@@H](O)[C@H](O)[C@H]3O)cc(O)c12 [Genistin (Genistoside)],99.7
7,C[C@H]1[C@@H](O)O[C@@H]2O[C@@]3(C)CC[C@H]4[C@H](C)CC[C@@H]1[C@@]24OO3 [Dihydroartemisinin (DHA)],9.71
8,Nc1ncnc2c1ncn2C(C=O)OC(C=O)CO (stereo not drawn) [Adenosine Dialdehyde (ADOX)],14.5
9,COc1nc2ccc(Br)cc2cc1[C@@H](c1ccccc1)[C@@](O)(CCN(C)C)c1cccc2ccccc12 [Bedaquiline],75.5
10,CO[C@@H]1[C@@H](OC)[C@H](C)[C@@](O)(CC(=O)O)O[C@H]1[C@H](C)[C@H]1O[C@@]2(CC[C@@](C)([C@H]3CC[C@@](C)([C@@H]4O[C@@H]([C@H]5O[C@](C)(O)[C@H](C)C[C@@H]5C)C[C@@H]4O[C@@H]4C[C@H](OC)[C@@H](OC)[C@H](C)O4)O3)O2)C[C@H](O)[C@H]1C [Maduramycin Ammonium],22.5
11,CCn1c(=O)c(-c2ccc(-c3cncs3)cc2Cl)cc2cnc(Nc3ccc(N4CCN(C)CC4)cc3)nc21,53.2
12,O=P(O)(O)Oc1cccc2ccccc12 [1-Naphthyl phosphate potassium salt],104
13,O=c1c(O)c(-c2ccc(O)cc2)oc2cc(O)cc(O)c12 [Kaempferol],68
14,"CCC(=O)O[C@]1(C(=O)SCF)[C@H](C)C[C@H]2[C@@H]3C[C@H](F)C4=CC(=O)C=C[C@]4(C)[C@@]3(F)[C@@H](O)C[C@@]21C [Fluticasone propionate (Flonase, Veramyst)]",83.2
15,Nc1nc(NC2CC2)cc(-c2cccc(Cl)c2Cl)n1,21.5
16,CC(C)CCCC(C)C1CCC2C3=CC=C4CC(O)CCC4(C)C3CCC21C (stereo not drawn) [7-Dehydrocholesterol],93.9
17,O=C1C(c2[nH]c3ccccc3c2O)=Nc2ccccc21 [Indigo],99.8
18,CN(CCNc1ccnc2cc(Cl)ccc12)CCNc1ccnc2cc(Cl)ccc12,0.43
19,COc1ccc2cc(CCC(C)=O)ccc2c1 [Nabumetone],104
20,COc1cc(C=O)ccc1O [Vanillin],102
21,CCC(=O)OCC(=O)[C@@]1(OC(=O)CC)[C@@H](C)C[C@H]2[C@@H]3CCC4=CC(=O)C=C[C@]4(C)[C@@]3(F)[C@@H](O)C[C@@]21C [Betamethasone Dipropionate (Diprolene)],96
